Assay outcomes deposited in PubChem BioAssay by National Center for Advancing Translational Sciences (NCATS).
HPGD block: HPGD (human) dehydrogenase inhibition; AID 894; purified HPGD, NADH fluorescence kinetic, PGE2 substrate; hit rate 4.3% among 150,000; Potency, µM, hits mostly inhibitors; P15428
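NADH formation kinetics: reaction with 30 uM PGE2 and 1 mM NAD+ (final), 20 nM enzyme, Tris-HCl pH 8 with Tween 20, after 15 min compound preincubation at room temperature. Fluorescence change, last versus first of five reads.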
ALDH1A1 inh: ALDH1A1 (human) enzyme inhibition; Purified ALDH1A1, NADH fluorescence, propionaldehyde substrate; hit rate 7.3% among 220,000; Potency, µM (series often up to 75.3 µM), usual class: inhibitors; AID 1030; P00352
Target sequence (P00352 whole entry, looked up): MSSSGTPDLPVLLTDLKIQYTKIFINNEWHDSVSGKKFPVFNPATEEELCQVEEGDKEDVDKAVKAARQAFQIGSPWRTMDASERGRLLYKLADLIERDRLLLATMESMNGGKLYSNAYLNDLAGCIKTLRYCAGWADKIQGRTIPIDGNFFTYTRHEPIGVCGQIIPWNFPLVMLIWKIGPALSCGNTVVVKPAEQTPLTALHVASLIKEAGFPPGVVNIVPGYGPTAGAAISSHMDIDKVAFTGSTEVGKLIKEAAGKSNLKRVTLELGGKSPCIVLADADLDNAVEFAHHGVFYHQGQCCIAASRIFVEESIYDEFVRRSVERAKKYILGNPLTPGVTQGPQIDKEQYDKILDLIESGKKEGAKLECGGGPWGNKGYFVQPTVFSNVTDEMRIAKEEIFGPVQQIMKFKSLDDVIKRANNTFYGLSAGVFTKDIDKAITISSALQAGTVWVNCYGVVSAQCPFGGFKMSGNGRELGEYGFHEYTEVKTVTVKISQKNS
PNC inhibitor: blocks assembly of the perinucleolar compartment. PC3M PTB-GFP, PNC prevalence imaging, 16 h; hits give low values. activity change (PNC), negative = inhibition, % at 10 µM. hit rate 3.1% among 140,000. AID 2417;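 active = readout at or below -70, meaning at least 70% loss of cells showing the perinucleolar compartment, a nuclear body marking cancer cells; inconclusive = readout between -30 and a set limit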
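Read-out is percentage of cells bearing a perinucleolar compartment, from automated 20x imaging of fixed, Hoechst-stained PC3M PTB-GFP cells. Cells were seeded 4 h, then exposed 16 h to compound (23 nl of library stock) in duplicate plates.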
Large screens that a line does not name were inactive. Compounds with a hit are over-represented: about 11% of the library has one in this group of screens. Unless noted, calls come from the whole dose curve; as a rule, active = well fitted inhibition curve with a large enough effect (not every such curve was filed as active); inconclusive = small, poorly fitted or top-dose-only effect, or another doubt; inactive = no such curve, though single readings can be large or run the other way.

Cc1cccc(C(=O)N2CCC(Cc3ccccc3)CC2)c1[N+](=O)[O-]	ALDH1A1 inh inconclusive
COc1cc(NC(=S)Nc2ccccn2)c(OC)cc1Cl	none (no result: HPGD block, PNC inhibitor)
CN(CCO)c1cc(N2CCCCC2)c2nonc2c1[N+](=O)[O-]	ALDH1A1 inh 15.8µM (no result: HPGD block, PNC inhibitor)
CCN(CC(=O)NCc1cccs1)c1ccc(S(=O)(=O)N2CCCC2)cn1	ALDH1A1 inh 2.5µM (no result: HPGD block, PNC inhibitor)
COc1ccc(C(=O)NCC(=O)OCc2ccc(F)cc2)cc1	none (no result: HPGD block, PNC inhibitor)
CCOc1cc(CNc2ncn[nH]2)ccc1OCC(=O)NC(C)(C)C	none (no result: HPGD block, PNC inhibitor)
COc1ccc(Nc2nc(-c3sc(N)nc3C)cs2)cc1	ALDH1A1 inh 7.08µM, PNC inhibitor inconclusive
O=C1C(=O)N(CCN2CCOCC2)C(c2ccccn2)/C1=C(/O)c1ccccc1 (configuration not stated)	ALDH1A1 inh 3.55µM
CC(=O)Nc1ccc(N/C=C/C(=O)C(C)(C)C)cc1	HPGD block inconclusive, ALDH1A1 inh 22.4µM
Cc1c(C(=O)NCCCN2CCOCC2)oc2c1C1(CCC2)SCCS1	none
NC1=NCCCC1	none (no result: PNC inhibitor)
Cn1c(COc2ccc(Cl)cc2)nnc1SCc1ncc(-c2ccccc2)o1	ALDH1A1 inh 20µM, PNC inhibitor inconclusive
COC(=O)c1ccc(NC(=O)CSc2nnc(-c3ccccc3)n2C)cc1	none
Cc1cc(O)ccc1N/C=C(\C#N)c1nc2ccccc2o1	HPGD block inconclusive
O=c1cc(-c2ccc([N+](=O)[O-])cc2)nc2cc(-c3ccc(F)cc3)[nH]n12	ALDH1A1 inh 7.9µM, PNC inhibitor inconclusive
COc1cc(C(=O)OCC(=O)NC(=O)c2cccn2C)ccc1OC(F)F	none (no result: HPGD block, PNC inhibitor)
COc1ccc(-c2ccc(S(=O)(=O)n3nc(OC(=O)c4cccs4)cc3N)cc2)cc1	none (no result: HPGD block, PNC inhibitor)
NCCO	ALDH1A1 inh inconclusive (no result: PNC inhibitor)
CCOC(=O)/C(=C\c1cccnc1)C(=O)c1cc(C(C)=O)c(Nc2ccccc2)s1	HPGD block 20µM, ALDH1A1 inh inconclusive, PNC inhibitor -111
COCCNC(=O)C(c1cccnc1)N(Cc1ccc(C)cc1)C(=O)Cn1nnc2ccccc21 (configuration not stated)	none (no result: HPGD block, PNC inhibitor)
COc1ccc(CCNc2ccncn2)cc1OC	PNC inhibitor inconclusive
CC1Cn2c(CCc3ccccc3)nnc2S1 (configuration not stated)	HPGD block 28.2µM, ALDH1A1 inh inconclusive
CCN(CC)CCOC(=O)c1ccc(NC(=O)C(C)NC(=O)C23CC4CC(CC(C4)C2)C3)cc1 (configuration not stated)	none
COc1ccc(-c2cc(-c3n[nH]c(=S)n3-c3cccc4ccccc34)[nH]n2)cc1	none (no result: HPGD block, PNC inhibitor)
CCc1nnc(NC(=O)C(=O)NCCOC(=O)c2ccccc2Cl)s1	ALDH1A1 inh inconclusive, PNC inhibitor -109
NNC1=N[C@H]2CS(=O)(=O)C[C@H]2S1	none
COc1cccc([C@@H]2Oc3ccc(OC)cc3C[C@H]2OC(=O)NS(=O)(=O)c2ccc(F)cc2)c1	none (no result: PNC inhibitor)
Cc1nc2c(cc1C(=O)N/N=C/c1ccc(O)c(O)c1)c(=O)n(C)c(=O)n2C	PNC inhibitor -89
O=C(O)c1cc2c(s1)CCCC2	none
CCC(c1nnnn1C1CCCC1)N1CCN(c2ccccc2F)CC1 (configuration not stated)	ALDH1A1 inh inconclusive
Cn1c(=O)c2c(nc(CN3CCN(c4ccccc4)CC3)n2CCN2CCOCC2)n(C)c1=O	ALDH1A1 inh inconclusive
COc1ccc(C(CC(=O)NCc2ccco2)c2ccc(F)cc2)cc1 (configuration not stated)	HPGD block 15.8µM
CCOC(=O)c1sc2nc3n(c(=O)c2c1C)CCC(C)CC3 (configuration not stated)	HPGD block 25.1µM, ALDH1A1 inh 11.2µM
CCCCNC(=S)N1CCN(C(c2ccccc2)c2ccccc2)CC1	ALDH1A1 inh 28µM (no result: HPGD block, PNC inhibitor)
CC(=O)OCC1OC(C#Cc2ccccc2)C=CC1O (configuration not stated)	none (no result: HPGD block, PNC inhibitor)
CCc1cc2c(=O)n(Cc3ccco3)c(SCc3c(C)noc3C)nc2s1	ALDH1A1 inh 22µM, PNC inhibitor inconclusive
C=CCNC(=S)/C(=C(\[O-])c1ccc(Cl)cc1)[n+]1ccccc1	ALDH1A1 inh 14µM (no result: HPGD block, PNC inhibitor)
CN(C)CC(C)(C)CNC(=O)c1ccc(-n2c(=O)c(=O)[nH]c3ccccc32)cc1	none (no result: PNC inhibitor)
O=C(c1csnn1)N1CCC2(CCCN(c3cccc(-c4ccccc4)c3)C2)CC1	none (no result: PNC inhibitor)
O=C(NC(=S)NCCc1ccccc1)c1ccco1	none (no result: HPGD block)
Cc1cccc(C(=O)NC(=S)Nc2ccc(S(=O)(=O)N(C)c3ccccc3)cc2)c1	ALDH1A1 inh 20µM
O=C(O)C[C@@H](C(=O)O)c1ccccc1[N+](=O)[O-]	none (no result: PNC inhibitor)
O=[N+]([O-])c1cccc(C(F)(F)F)c1	none (no result: PNC inhibitor)
COc1ccc(NC(=O)c2c(NC(=O)CCC(=O)O)sc(-c3ccccc3)c2C)cc1	ALDH1A1 inh 8.9µM (no result: HPGD block, PNC inhibitor)
CCOC(=O)c1ccc(NC(=O)C(=O)NCc2ccco2)cc1	none (no result: HPGD block, PNC inhibitor)
O=C1CC(Cc2ccccc2)C(=O)N1Cc1ccco1 (configuration not stated)	ALDH1A1 inh 2.82µM
Cc1cccc2[nH]c3c(N4CC=C(c5ccc(F)cc5)CC4)ncnc3c12	none (no result: HPGD block, PNC inhibitor)
COc1cc(/C=C(\C#N)C(=O)NCC2CCCO2)c([N+](=O)[O-])cc1OC (configuration not stated)	HPGD block 28µM, ALDH1A1 inh inconclusive
CCOC(=O)c1c(C)c(C(=O)N2CCc3ccccc3C2)c(C)n1CC	HPGD block 4.5µM, ALDH1A1 inh inconclusive
O=C(NC1CCCCC1)C(c1ccc(Cl)cc1)N(C(=O)c1ccccn1)c1cccnc1 (configuration not stated)	none (no result: HPGD block, PNC inhibitor)
Cc1ccc(/C=N\NC(=O)c2cc([N+](=O)[O-])cc([N+](=O)[O-])c2)o1	none
O=S(=O)(c1cccc(-c2nnc(-c3ccc(Br)cc3)o2)c1)N1CCCCCC1	none
Cc1ccc(NC(=S)N2CCC(N(C)CC3CCCO3)CC2)cc1 (configuration not stated)	none (no result: HPGD block, PNC inhibitor)
O=C1C(Cl)=C(Nc2ccc(S(=O)(=O)Nc3ccccn3)cc2)C(=O)c2ccccc21	HPGD block 2.8µM, ALDH1A1 inh 0.63µM (no result: PNC inhibitor)
CCN1CCN(Cc2nc3c(c(=O)n(C)c(=O)n3C)n2CCc2ccccc2)CC1	PNC inhibitor inconclusive
CCC1=C2CC[C@H]3C(=O)N(C)C(=O)[C@H]3[C@H]2[C@@]2(C)C(=NCC(=O)OC)OC(=O)N2C1=O	none (no result: PNC inhibitor)
CC(Sc1ncnc2ccccc12)C(=O)Nc1ccc2c(c1)OCCO2 (configuration not stated)	ALDH1A1 inh inconclusive
CC(/C=N/NC(=O)c1c(Br)cnn1C)=C\c1ccccc1	PNC inhibitor inconclusive
CC(C)CC(C(=O)NC(C)(C)C)N(CC1CCCO1)C(=O)c1snc(C(N)=O)c1N (configuration not stated)	none (no result: HPGD block, PNC inhibitor)
CCCCC(CC)C(=O)Nc1ccc(C)c(O)c1 (configuration not stated)	none (no result: HPGD block, PNC inhibitor)
Cc1ccc2c(c1)C=CC(C)N2C(=O)c1ccccc1 (configuration not stated)	none
Cc1ccc(S(=O)(=O)NCCC(=O)Nc2ccc(C)cc2C(=O)c2ccccc2)cc1	ALDH1A1 inh inconclusive, PNC inhibitor inconclusive
O=C(NCC1CCCO1)c1cc2ccccc2[nH]1 (configuration not stated)	HPGD block inconclusive, PNC inhibitor -123.3
COc1cc(/C=C2\CCCc3c2nc2ccccc2c3C(=O)O)cc(OC)c1O	ALDH1A1 inh 14.1µM (no result: HPGD block, PNC inhibitor)
